From PubChem BioAssay
ABHD5-PLIN5 inh: ABHD5-PLIN5 interaction inhibitors, primary screen, cell lysate, split luciferase complementation, luminescence. Perilipin-5 (Homo sapiens) + 1-acylglycerol-3-phosphate O-acyltransferase ABHD5 (Homo …. Split G. princeps luciferase complementation, 4 h. inhibition, % at 4 µM. 0.78% of 360,000 active;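 active = inhibition above the mean inhibition across every tested compound plus 3 SD, cut at about 22% in these data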;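 note: 0% = DMSO only wells and the 100% control is not disclosed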
PRMT1 inh: PRMT1 methyltransferase inhibitors, primary screen, biochemical, fluorescence polarization | 1.3% of 370,000 active | recombinant PRMT1, activity-based probe fluorescence polarization | inhibition, % at 2.79 µM;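 active = inhibition above about 21% made by adding two undisclosed values, limit read from the data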
NOD2 RIPK2 PPI: NOD2-RIPK2 binding disruptors in cells, primary screen, fluorescence, CHO cells, BLA complementation | Receptor-interacting serine/threonine-protein kinase 2 (Homo sapiens), O43353 | CCF4 ratio | inhibition, % at 4.98 µM | 0.38% of 360,000 active | AID 624267, 2012; in the data active = inhibition above about 21%;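 note: 0% = vehicle only and 100% = reference blocker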
Target sequence (O43353 whole entry, looked up): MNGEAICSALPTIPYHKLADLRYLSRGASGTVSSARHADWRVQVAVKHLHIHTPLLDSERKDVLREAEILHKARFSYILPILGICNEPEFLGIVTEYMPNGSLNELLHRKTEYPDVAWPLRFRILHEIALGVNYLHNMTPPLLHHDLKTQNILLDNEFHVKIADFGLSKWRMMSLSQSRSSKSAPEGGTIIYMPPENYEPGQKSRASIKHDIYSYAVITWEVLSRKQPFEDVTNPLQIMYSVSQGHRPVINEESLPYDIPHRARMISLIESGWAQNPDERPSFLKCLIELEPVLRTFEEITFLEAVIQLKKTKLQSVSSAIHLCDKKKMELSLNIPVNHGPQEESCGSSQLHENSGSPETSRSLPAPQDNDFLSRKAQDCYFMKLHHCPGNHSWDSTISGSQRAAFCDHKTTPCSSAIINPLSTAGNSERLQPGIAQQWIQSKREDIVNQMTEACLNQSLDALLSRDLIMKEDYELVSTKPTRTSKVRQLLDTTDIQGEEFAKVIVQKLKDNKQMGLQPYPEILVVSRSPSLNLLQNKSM
rCAG RNA binder: binders of r(CAG) RNA repeats, primary screen, biochemical, fluorescence. r(CAG) RNA repeat, TO-PRO-1 dye displacement fluorescence. inhibition, % at 3 µM. 1.3% of 370,000 active;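 active = inhibition above the plate cutoff, the mean of all test compounds on that plate plus 3 SD, cut at about 35% in these data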;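 note: 0% = DMSO alone and 100% = 100 µM mitoxantrone as full dye displacement; higher means more dye released from RNA so lower well fluorescence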
TLR9-MyD88 inh: inhibitors of TLR9-MyD88 association in cells, primary screen, cell-based, CHO, BLA complementation, fluorescence; Toll-like receptor 9 (Homo sapiens) + Myeloid differentiation primary response protein …; inhibition, % at 4.98 µM; 0.21% of 340,000 active; AID 504734, 2011; CCF4 FRET ratio;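 active = inhibition above the mean over all tested compounds plus 3 SD, cut at about 21% in these data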;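 note: 0% = DMSO only wells and 100% = clavulanate BLA inhibitor control wells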
TLR4-MyD88 BLA: inhibitors of TLR4-MyD88 association in cells, primary screen, cell-based, HeLa CL3-4, BLA complementation, FRET ratio | inhibition, % at 8.4 µM | HeLa CL3-4 TLR4/MyD88 BLA complementation | 0.18% of 200,000 active | Toll-like receptor 4 (Homo sapiens) + Myeloid differentiation primary response protein …; in the data active = inhibition above about 25%;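 note: 0% = vehicle and 100% = reference inhibitor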
* marks the source's active call; other numbers are inactive results; . = not tested or not shown; + = active, no number. The list is not random: actives were taken first. Their share in the collection is about 3.3%.

SMILES	ABHD5-PLIN5 inh	PRMT1 inh	NOD2 RIPK2 PPI	rCAG RNA binder	TLR9-MyD88 inh	TLR4-MyD88 BLA
CN(C)c1ccc(N2C(=NC(=O)COc3ccccc3)SC3CS(=O)(=O)CC32)cc1 (configuration not stated)	-10	-3	9	3	5	.
COc1ccc2c(c1)CC/C(=C\Nc1ccc3c(c1)OCO3)C2=O	-7	29*	1	7	4	-2
CCOC(=O)CSC1=C(C#N)C(=O)NC(c2ccc(OC)c(OC)c2)S1 (configuration not stated)	-4	2	-7	1	3	-6
COc1ccc(NC(=O)/C(C#N)=C\c2ccc(-c3cc(C(=O)O)ccc3C)o2)cc1	8	3	-4	59*	-7	.
O=C(Nc1nc(=O)c2ccccc2s1)c1ccc(F)cc1	-14	48*	-3	2	3	7
O=C(Nc1ccc(Cl)cc1)Nc1ccccc1Sc1ncc([N+](=O)[O-])s1	-19	50*	-2	13	1	.
CCn1c(=S)sc2c(=O)n(-c3ccccc3)c(=S)[nH]c21	5	7	2	-1	-7	-11
CCc1nnc(NC(=O)CN2C(=O)/C(=C/c3cc(OC)c(OC)c(OC)c3)SC2=S)s1	-15	21*	-5	11	-7	-6
O=C1/C(=C/Nc2ccc3c(c2)OCO3)CCc2ccccc21	-7	23*	-14	6	14	12
Cc1cccc(C(=O)NCC(=O)OCC(=O)c2ccc(Cl)s2)c1	-6	2	-3	4	0	.
O=C(CCN1C(=O)/C(=C/c2cccs2)SC1=S)Nc1ccc(O)cc1	6	4	16	13	1	.
Oc1ccc(Cl)cc1-c1cc(-c2ccco2)[nH]n1	14	4	-5	26	0	0
O=C(COc1ccc2ccccc2c1)Nc1cccc(C(=O)Nc2ccccc2C(=O)O)c1	-8	3	-7	83*	2	-12
CC(=O)c1ccc2c(c1)C1C=CCC1C(C(=O)O)N2 (configuration not stated)	4	71*	-7	96*	.	7
O=c1sc2ccccc2c(=O)n1Cc1ccccc1F	-4	11	-11	-4	6	-4
CC(=O)Nc1ccc(C(=S)NCCCO)cc1	-6	22*	-8	-5	-2	0
COCCNc1nc(-c2ccc(Cl)cc2C)c2sccc2n1	11	-4	6	0	.	.
Nc1ccc(C(=O)N/N=C\c2ccc(OC(=O)c3ccccc3Cl)cc2)cc1	-6	-1	4	7	-12	.
O=C(CCCN1C(=O)/C(=C/c2cccs2)SC1=S)Nc1cccc(C(=O)O)c1	0	-2	2	5	0	-16
O=S(=O)(Nc1nc2ccccc2nc1Cl)c1ccc2ccccc2c1	6	6	4	49*	-12	-5
COc1ccc(S(=O)(=O)N(C(=O)c2ccncc2)c2ccc3oc4c(c3c2)CCCC4)cc1	8	2	1	4	-17	-1
Cc1ccc(-c2ccc(C(=O)NCc3ccc(Cl)cc3)o2)c2ccccc12	22*	1	2	11	7	-5
COCc1cc(CN2CCCC(C(=O)Nc3ccc(-c4ccco4)cc3)C2)ccc1OC (configuration not stated)	32*	6	-6	18	-9	.
COc1ccc(C)cc1N(CC(=O)NCCN1CCOCC1)S(=O)(=O)c1ccccc1	9	-3	-5	-4	-1	.
CCOC(=O)c1c(C)oc2c1c(C=NCc1ccccn1)c(O)c1ccccc12	-19	21*	-4	18	-18	6
COC(=O)c1ccccc1-c1c2ccc(=N)cc-2oc2cc(N)ccc12	-1	+	17	-72	17	.
Cc1csc(N=Cc2ccc([N+](=O)[O-])o2)n1	-4	23*	-12	27	-7	.
